Test results from PubChem BioAssay (NCATS).
For part of these data: Results with a measured potency or affinity are listed apart. Calls of active or inactive are those of the source. The rule behind the calls is not given here.

What was measured:
[1] = Ebola virus entry assay, green fluorescence channel
[2] = Ebola virus entry assay, blue channel fluorescence
[3] = Ebola virus entry assay, ratio channel
[4] = Ebola virus entry assay, green channel fluorescence
[5] = Ebola virus entry assay, reporter ratio channel; Channel type: primary
[6] = Ebola virus entry assay, blue channel (ratio component)

Measured: efficacy
Throughout, for efficacy: 0% is about no effect.

CCc1cccc2c(CCO)c[nH]c12
inactive: [1] -22.1% | [2] | [3] | [4] | [5] | [6]

O=C(Oc1cccc2cccnc12)c1ccccc1
inactive: [1] -27.7% | [2] | [3] | [4] | [5] | [6]

CC(=O)Nc1ccc(OCCOCCOc2ccc(NC(C)=O)cc2)cc1
inactive: [1] 20.2% | [2] | [3] | [4] | [5] | [6]

CC(=O)OCC(=O)[C@@]1(O)CCC2C3CCC4=CC(=O)CC[C@]4(C)C3[C@@H](O)C[C@@]21C (stereo not given in full)
inactive: [1] -12.5% | [2] | [3] | [4] | [5] | [6]

O=c1[nH]c2ccccc2c(=O)n1CCCl
inactive: [1] -18.7% | [2] | [3] | [4] | [5] | [6]

CC(=O)N(CC(O)CN(C(C)=O)c1c(I)c(C(=O)NCC(O)CO)c(I)c(C(=O)NCC(O)CO)c1I)c1c(I)c(C(=O)NCC(O)CO)c(I)c(C(=O)NCC(O)CO)c1I (stereo not given)
inactive: [1] -12.3% | [2] | [3] | [4] | [5] | [6]

OC(O)C(Cl)(Cl)Cl
inactive: [1] 18.1% | [2] | [3] | [4] | [5] | [6]

Cc1cccc(C)c1NC(=O)C(C)N (stereo not given)
inactive: [1] -28.5% | [2] | [3] | [4] | [5] | [6]

CNC(C)Cc1ccccc1OC (stereo not given)
inactive: [1] -13.2% | [2] | [3] | [4] | [5] | [6]

Cc1cn([C@H]2C[C@H](F)[C@@H](CO)O2)c(=O)[nH]c1=O
inactive: [1] -14.7% | [2] | [3] | [4] | [5] | [6]

CN(C(=O)c1c(O)c2ccccc2n(C)c1=O)c1ccccc1
inactive: [1] -16% | [2] | [3] | [4] | [5] | [6]

O=C1OC(OC(=O)c2cccnc2Nc2cccc(C(F)(F)F)c2)c2ccccc21 (stereo not given)
inactive: [1] -25.3% | [2] | [3] | [4] | [5] | [6]

CC(=O)Oc1c(C)c(C)c2c(c1C)CC[C@@](C)(CCC[C@H](C)CCC[C@H](C)CCCC(C)C)O2
inactive: [1] -9.77% | [2] | [3] | [4] | [5] | [6]

CC(=O)OC[C@H]1O[C@@](COC(C)=O)(O[C@H]2O[C@H](COC(C)=O)[C@@H](OC(C)=O)[C@H](OC(C)=O)[C@H]2OC(C)=O)[C@@H](OC(C)=O)[C@@H]1OC(C)=O
inactive: [1] 9.99% | [2] | [3] | [4] | [5] | [6]

CCOc1ccc(C(=O)OCCN(CC)CC)cc1
inactive: [1] 22.6% | [2] | [3] | [4] | [5] | [6]

N[C@@H](Cc1cc(I)c(O)c(I)c1)C(=O)O
inactive: [1] 29.5% | [2] | [3] | [4] | [5] | [6]

Cc1ccc(=O)n(-c2ccccc2)c1
inactive: [1] -13.1% | [2] | [3] | [4] | [5] | [6]

O=C(CCl)c1ccc(Cl)cc1Cl
inactive: [1] -14.1% | [2] | [3] | [4] | [5] | [6]

Cc1ccc(O)cc1
inactive: [1] -17.7% | [2] | [3] | [4] | [5] | [6]

CCN[C@H]1C[C@H](C)S(=O)(=O)c2sc(S(N)(=O)=O)cc21
inactive: [1] 10.6% | [2] | [3] | [4] | [5] | [6]

C[C@@H]1C[C@H]2[C@@H]3CCC4=CC(=O)C=C[C@]4(C)[C@@]3(F)[C@@H](O)C[C@]2(C)[C@H]1C(=O)CO
inactive: [1] 20.4% | [2] | [3] | [4] | [5] | [6]

CCCCC1(COC(=O)CCC(=O)O)C(=O)N(c2ccccc2)N(c2ccccc2)C1=O
inactive: [1] -12.3% | [2] | [3] | [4] | [5] | [6]

NNC(=O)CP(=O)(c1ccccc1)c1ccccc1
inactive: [1] 11.5% | [2] | [3] | [4] | [5] | [6]

CC1(C)S[C@@H]2[C@H](N=CN3CCCCCC3)C(=O)N2[C@H]1C(=O)O
inactive: [1] -47.1% | [2] | [3] | [4] | [5] | [6]

C/C=C/c1ccc(O)c(OC)c1
inactive: [1] 19% | [2] | [3] | [4] | [5] | [6]
